Where a name gives a salt, the structure may show the parent alone.
System: S. cerevisiae NKY1551 his4x/his4B, sporulating
Experiment: HIS4 meiotic recombination assay sensitivity score (z-score vs DMSO controls); higher = stronger inhibition of sporulation/recombination, active = hit call of the paper;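 active = HIS4 sensitivity z-score above 5 vs DMSO controls; inactive = score 5 or below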

HIS4 meiotic recombination assay sensitivity score, inactive:
Cc1ccnc2c1NC(=O)c1cccnc1N2C1CC1 [Viramune] (stock concentration (mM, diluted 1:100): 10) 0.21
CN1C(=O)CC[C@H]1c1cccnc1 [Cotinine] (stock concentration (mM, diluted 1:100): 10) -1.15
C[C@@H]1C[C@H]2[C@@H]3CCC4=CC(=O)C=C[C@]4(C)[C@@]3(F)[C@@H](O)C[C@]2(C)[C@H]1C(=O)CO [Desoximetasone] (stock concentration (mM, diluted 1:100): 10) -1.12
CN1[C@@H](CC(=O)c2ccccc2)CCC[C@H]1C[C@H](O)c1ccccc1 [Lobeline hydrochloride] (stock concentration (mM, diluted 1:100): 10) 0.57
C[N+]1(C)CCC(OC(=O)C(O)(c2ccccc2)C2CCCC2)C1 (stereo unspecified) [Glycopyrrolate] (stock concentration (mM, diluted 1:100): 10) -0.65
O=C(O)C[C@H](O)C[C@H](O)/C=C/c1c(C2CC2)nc2ccccc2c1-c1ccc(F)cc1 [Livalo] (stock concentration (mM, diluted 1:100): 5) -3.02
CCOC(=O)C1=C(C)NC(C)=C(C(=O)OCC)C1c1ccccc1/C=C/C(=O)OC(C)(C)C [Lacidipine] (stock concentration (mM, diluted 1:100): 10) 0.32
COc1cc(CNC(=O)CCCC/C=C/C(C)C)ccc1O [Capsaicin] (stock concentration (mM, diluted 1:100): 10) 2.12
O=c1c(O[C@@H]2O[C@H](CO)[C@H](O)[C@H](O)[C@H]2O)c(-c2ccc(O)c(O)c2)oc2cc(O)cc(O)c12 [Hyperoside] (stock concentration (mM, diluted 1:100): 8.8) 0.06
C[C@]12C=CC(=O)C=C1CC[C@@H]1[C@@H]2[C@@H](O)C[C@@]2(C)[C@H]1CC[C@]2(O)C(=O)COC(=O)CCC(=O)O (stock concentration (mM, diluted 1:100): 10) -0.86
O=C1c2c(O)cc(O)cc2OC(c2ccc(O)c(O)c2)C1O (stereo unspecified) [Taxifolin] (stock concentration (mM, diluted 1:100): 10.1) -0.52
O=C1C(c2c(O)[nH]c3ccccc23)=Nc2ccccc21 [Indarubicin] (stock concentration (mM, diluted 1:100): 10) -1.36
O=[N+]([O-])c1cccc2cn[nH]c12 [7-Nitroindazole] (stock concentration (mM, diluted 1:100): 10) -1.75
CC(N/C(=N\C#N)Nc1ccncc1)C(C)(C)C (stereo unspecified) [Pinacidil monohydrate] (stock concentration (mM, diluted 1:100): 10) -1.38
O=C(c1ccccc1)c1ccc2n1CCC2C(=O)O (stereo unspecified) [Toradol] (stock concentration (mM, diluted 1:100): 6.8) -1.15
CC(=O)[C@]1(O)Cc2c(O)c3c(c(O)c2[C@@H](O[C@H]2C[C@H](N)[C@H](O)[C@H](C)O2)C1)C(=O)c1ccccc1C3=O [Idarubicin hydrochloride] (stock concentration (mM, diluted 1:100): 9.3) -2.94
CCN1CCN(c2cc3c(cc2F)c(=O)c(C(=O)O)cn3C2CC2)CC1 [Enrofloxacin] (stock concentration (mM, diluted 1:100): 10) 1.36
C[C@]12C[C@H](O)[C@H]3[C@@H](CCC4=CC(=O)CC[C@@]43C)[C@@H]1CC[C@@H]2C(=O)CO [Corticosterone] (stock concentration (mM, diluted 1:100): 10) 1.37
Cc1cccc(C)c1NC(=O)C1CCCCN1C (stereo unspecified) [Mepivacaine hydrochloride] (stock concentration (mM, diluted 1:100): 10) 0.1
CC(C)(C)NC(=O)[C@@H]1C[C@@H]2CCCC[C@@H]2CN1C[C@@H](O)[C@H](Cc1ccccc1)NC(=O)[C@H](CC(N)=O)NC(=O)c1ccc2ccccc2n1 [Saquinavir mesylate] (stock concentration (mM, diluted 1:100): 8.8) -1.67
Cc1cc2c(s1)Nc1ccccc1N=C2N1CCN(C)CC1 [Olanzapine] (stock concentration (mM, diluted 1:100): 9.9) 1.61
CC(=O)CCCCn1c(=O)c2c(ncn2C)n(C)c1=O [Pentoxifylline] (stock concentration (mM, diluted 1:100): 10) -0.42
CN1CC(=O)N2[C@H](c3ccc4c(c3)OCO4)c3[nH]c4ccccc4c3C[C@@H]2C1=O [Tadalafil] (stock concentration (mM, diluted 1:100): 10) -0.28
COC(=O)CCc1ccc(OCC(O)CNC(C)C)cc1 (stereo unspecified) [Esmolol hydrochloride] (stock concentration (mM, diluted 1:100): 9) 0.23
Nc1nc2ccc(Cl)cc2c2nc(-c3ccco3)nn12 (stock concentration (mM, diluted 1:100): 10) -0.12
CCC1=C(C)CN(C(=O)NCCc2ccc(S(=O)(=O)NC(=O)N[C@H]3CC[C@H](C)CC3)cc2)C1=O [Glimepiride] (stock concentration (mM, diluted 1:100): 7.7) 1.27
CC(C(=O)O)c1ccc(-c2ccccc2)c(F)c1 (stereo unspecified) [Flurbiprofen] (stock concentration (mM, diluted 1:100): 11.4) -0.16
COc1cc(OC)c(C(=O)CCCN2CCCC2)c(OC)c1 [Buflomedil hydrochloride] (stock concentration (mM, diluted 1:100): 8.9) -1.08
Oc1ccc(C2CNCCc3c2cc(O)c(O)c3Cl)cc1 (stereo unspecified) [Fenoldopam mesylate] (stock concentration (mM, diluted 1:100): 7.7) -0.24
C=CC1=C(C(=O)O)N2C(=O)[C@@H](NC(=O)/C(=N\OCC(=O)O)c3csc(N)n3)[C@H]2SC1 [Cefixime trihydrate] (stock concentration (mM, diluted 1:100): 10) -3.32
O=C(O)/C=C/c1ccc(Cn2ccnc2)cc1 [Ozagrel hydrochloride] (stock concentration (mM, diluted 1:100): 8.6) 0.54
O=C1CCc2ccc(OCCCCN3CCN(c4cccc(Cl)c4Cl)CC3)cc2N1 [Aripiprazole] (stock concentration (mM, diluted 1:100): 10) -1.42

HIS4 meiotic recombination assay sensitivity score, active:
COC(=O)C1=C(C)NC(C)=C(C(=O)OC(C)C)C1c1cccc2nonc12 (stereo unspecified) [Isradipine] (stock concentration (mM, diluted 1:100): 9.9) 5.46
COc1ccccc1N1CCN(CC(O)COc2cccc3ccccc23)CC1 (stereo unspecified) [Naftopidil] (stock concentration (mM, diluted 1:100): 10) 5.23
O=C1c2cccc3c2[C@H](CCC3)CN1[C@@H]1CN2CCC1CC2 [Palonosetron hydrochloride] (stock concentration (mM, diluted 1:100): 10) 5.73
CN(C)CCC(c1ccc(Cl)cc1)c1ccccn1 (stereo unspecified) [Chlorpheniramine] (stock concentration (mM, diluted 1:100): 10) 5.73

From the supplement of paper PMC3414501
